# Data published in the supplement of paper PMC8728848.
# About 410 targets per protein were measured; listed, in parts, are those with the strongest signals and a random draw of the rest.
# B1: GS13599A-bth-520-23-520 (Bacteroides thetaiotaomicron) (protein)
# chain: SEDTMDRINKDHDHTTSVASRFILADVITSTAFSNASGDINTYASSYIEYEVGVDNQLYYAEVRENEPSSSSTFNNSWNGIYSSLKNARIIIDQCGEGGRDHGNDVTRGMAEVMAAYNCALIADFFGDAPCSQAALVDEKGSPVYMTPKMDTQQEIYTQIISYLDDAIANLQKEDLADVTEQDFLYAGDADKWLKFAYGLKARYTMRLINRSSNKSADYEKVLDYVSKSFTSADDQAAFDIYDSNNINPFYGFYNSRAGFGASTSLGTKLLAYNDPRANRAFFTPIVDKKRSQVAANDPSLVPAPNGSPDQSTSKYGISAFVYAKTAPTLLMSYHELMFLKAEALCRLNRDAEDALKEAVVAGLLNAENSISIAIKELGSGLNTNSSEVITETSAGKYFDDVVKAKYAANPLQETMIQKYLAMWGASGEATETYNDFRRMKGLNENFITLTNPNNSSKFPLRYPYGNSDTAANPEVKAAYGNGDYVYSEPVWWAGGSR
# Key:
# Experiment in all cases: glycan array binding signal (z-score within array); higher = stronger binding
# Conditions in all cases: glycan notation: IUPAC condensed, linker removed
# [1] = biological target: Fuc(a1-2)Gal(b1-3)[Fuc(a1-4)]GlcNAc(b1-2)Man(a1-3)[Fuc(a1-2)Gal(b1-3)[Fuc(a1-4)]GlcNAc(b1-2)Man(a1-6)]Man(b1-4)GlcNAc(b1-4)[Fuc(a1-6)]GlcNAc(b1-4)[Fuc(a1-6)]GlcNAc
# Outline: (§1)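 The Consortium for Functional Glycomics database supplied 3228 glycan arrays, of which those lacking an available protein sequence were dropped. The binding signal, a within-array Z-score, was averaged across arrays of the same protein sequence and across linkers. Negative scores can be read as non-binding.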
# [2] = biological target: Fuc(a1-2)Gal(b1-4)GlcNAc(b1-2)Man
# Outline: as §1
# [3] = biological target: Fuc(a1-2)Gal(b1-4)GlcNAc(b1-2)[Fuc(a1-2)Gal(b1-4)GlcNAc(b1-4)]Man(a1-3)[Fuc(a1-2)Gal(b1-4)GlcNAc(b1-2)Man(a1-6)]Man(b1-4)GlcNAc(b1-4)GlcNAc
# Outline: as §1
# [4] = biological target: Fuc(a1-2)Gal(b1-4)[Fuc(a1-3)]GlcNAc
# Outline: as §1
# [5] = biological target: Fuc(a1-2)Gal(b1-4)[Fuc(a1-3)]GlcNAc(b1-3)Gal(b1-4)[Fuc(a1-3)]GlcNAc(b1-3)Gal(b1-4)[Fuc(a1-3)]GlcNAc
# Outline: as §1
# [6] = biological target: Fuc(a1-2)[Gal(a1-3)]Gal(b1-4)GlcNAc(b1-2)Man
# Outline: as §1
# [7] = biological target: Fuc(a1-2)[GalNAc(a1-3)]Gal(b1-4)GlcNAc(b1-6)GalNAc
# Outline: as §1
# [8] = biological target: Fuc(a1-3)[Gal(b1-4)]Glc6S
# Outline: as §1
# [9] = biological target: Fuc(a1-3)[Gal(b1-4)]GlcNAc(b1-6)[Gal(b1-3)GlcNAc(b1-3)]Gal(b1-4)Glc
# Outline: as §1
# Gal(a1-3)Gal(b1-3)GlcNAc = biological target: Gal(a1-3)Gal(b1-3)GlcNAc
# Outline: as §1
# Gal(a1-3)GalNAc = biological target: Gal(a1-3)GalNAc
# Outline: as §1
# [10] = biological target: Gal(b1-3)GlcNAc(a1-3)Gal(b1-4)GlcNAc
# Outline: as §1
# [11] = biological target: Gal(b1-3)GlcNAc(b1-3)Gal(b1-4)GlcNAc(b1-2)[Gal(b1-3)GlcNAc(b1-3)Gal(b1-4)GlcNAc(b1-6)]Man(a1-6)[Gal(b1-3)GlcNAc(b1-3)Gal(b1-4)GlcNAc(b1-2)Man(a1-3)]Man(b1-4)GlcNAc(b1-4)[Fuc(a1-6)]GlcNAc
# Outline: as §1
# Gal(b1-4)Glc = biological target: Gal(b1-4)Glc
# Outline: as §1
# [12] = biological target: Gal(b1-4)GlcNAc(a1-6)Gal(b1-4)GlcNAc
# Outline: as §1
# Gal(b1-4)GlcNAc(b1-2)Man = biological target: Gal(b1-4)GlcNAc(b1-2)Man
# Outline: as §1
# [13] = biological target: Gal(b1-4)GlcNAc(b1-2)[Gal(b1-4)GlcNAc(b1-4)]Man(a1-3)[Gal(b1-4)GlcNAc(b1-2)[Gal(b1-4)GlcNAc(b1-6)]Man(a1-6)]Man(b1-4)GlcNAc(b1-4)GlcNAc
# Outline: as §1
# [14] = biological target: Gal(b1-4)GlcNAc(b1-3)Gal(b1-4)GlcNAc(b1-2)Man(a1-3)[Gal(b1-4)GlcNAc(b1-3)Gal(b1-4)GlcNAc(b1-2)Man(a1-6)]Man(b1-4)GlcNAc(b1-4)GlcNAc
# Outline: as §1
# [15] = biological target: Gal(b1-4)GlcNAc(b1-3)Gal(b1-4)GlcNAc(b1-2)Man(a1-3)[Gal(b1-4)GlcNAc(b1-3)Gal(b1-4)GlcNAc(b1-2)Man(a1-6)]Man(b1-4)GlcNAc(b1-4)[Fuc(a1-6)]GlcNAc
# Outline: as §1
# [16] = biological target: Gal(b1-4)GlcNAc(b1-3)Gal(b1-4)GlcNAc(b1-3)Gal(b1-4)GlcNAc(b1-3)Gal(b1-4)GlcNAc(b1-2)Man(a1-3)[Gal(b1-4)GlcNAc(b1-3)Gal(b1-4)GlcNAc(b1-3)Gal(b1-4)GlcNAc(b1-3)Gal(b1-4)GlcNAc(b1-2)Man(a1-6)]Man(b1-4)GlcNAc(b1-4)[Fuc(a1-6)]GlcNAc
# Outline: as §1
# [17] = biological target: Gal(b1-4)GlcNAc(b1-3)Gal(b1-4)GlcNAc(b1-3)Gal(b1-4)GlcNAc(b1-3)Gal(b1-4)GlcNAc(b1-3)Gal(b1-4)GlcNAc(b1-2)Man(a1-3)[Gal(b1-4)GlcNAc(b1-3)Gal(b1-4)GlcNAc(b1-3)Gal(b1-4)GlcNAc(b1-3)Gal(b1-4)GlcNAc(b1-3)Gal(b1-4)GlcNAc(b1-2)Man(a1-6)]Man(b1-4)GlcNAc(b1-4)GlcNAc
# Outline: as §1
# [18] = biological target: Gal(b1-4)GlcNAc(b1-3)Gal(b1-4)GlcNAc(b1-3)Gal(b1-4)GlcNAc(b1-3)Gal(b1-4)GlcNAc(b1-3)Gal(b1-4)GlcNAc(b1-2)[Gal(b1-4)GlcNAc(b1-3)Gal(b1-4)GlcNAc(b1-3)Gal(b1-4)GlcNAc(b1-3)Gal(b1-4)GlcNAc(b1-3)Gal(b1-4)GlcNAc(b1-6)]Man(a1-6)[Gal(b1-4)GlcNAc(b1-3)Gal(b1-4)GlcNAc(b1-3)Gal(b1-4)GlcNAc(b1-3)Gal(b1-4)GlcNAc(b1-3)Gal(b1-4)GlcNAc(b1-2)Man(a1-3)]Man(b1-4)GlcNAc(b1-4)[Fuc(a1-6)]GlcNAc
# Outline: as §1
# [19] = biological target: Gal(b1-4)GlcNAc(b1-3)Gal(b1-4)GlcNAc(b1-3)Gal(b1-4)GlcNAc(b1-3)Gal(b1-4)GlcNAc(b1-3)Gal(b1-4)GlcNAc(b1-3)Gal(b1-4)GlcNAc(b1-2)Man(a1-3)[Gal(b1-4)GlcNAc(b1-3)Gal(b1-4)GlcNAc(b1-3)Gal(b1-4)GlcNAc(b1-3)Gal(b1-4)GlcNAc(b1-3)Gal(b1-4)GlcNAc(b1-3)Gal(b1-4)GlcNAc(b1-2)Man(a1-6)]Man(b1-4)GlcNAc(b1-4)GlcNAc
# Outline: as §1
# Gal3S(b1-4)Glc = biological target: Gal3S(b1-4)Glc
# Outline: as §1
# GalNAc3S(b1-4)GlcNAc = biological target: GalNAc3S(b1-4)GlcNAc
# Outline: as §1
# [20] = biological target: GalNAc3S(b1-4)[Fuc(a1-3)]GlcNAc
# Outline: as §1
# GalNAc4S6S(b1-4)GlcNAc = biological target: GalNAc4S6S(b1-4)GlcNAc
# Outline: as §1
binder,measurement,setting,value
B1,glycan array binding signal (z-score),[1],0.741
same,glycan array binding signal (z-score),[2],-0.841
same,glycan array binding signal (z-score),[3],2.4
same,glycan array binding signal (z-score),[4],0.206
same,glycan array binding signal (z-score),[5],-0.474
same,glycan array binding signal (z-score),[6],-0.234
same,glycan array binding signal (z-score),[7],-1.38
same,glycan array binding signal (z-score),[8],0.474
same,glycan array binding signal (z-score),[9],-0.479
same,glycan array binding signal (z-score),Gal(a1-3)Gal(b1-3)GlcNAc,-0.349
same,glycan array binding signal (z-score),Gal(a1-3)GalNAc,-1.08
same,glycan array binding signal (z-score),[10],0.206
same,glycan array binding signal (z-score),[11],2.93
same,glycan array binding signal (z-score),Gal(b1-4)Glc,-0.435
same,glycan array binding signal (z-score),[12],-1.2
same,glycan array binding signal (z-score),Gal(b1-4)GlcNAc(b1-2)Man,2.44
same,glycan array binding signal (z-score),[13],-0.453
same,glycan array binding signal (z-score),[14],3.32
same,glycan array binding signal (z-score),[15],1.38
same,glycan array binding signal (z-score),[16],2.46
same,glycan array binding signal (z-score),[17],3.9
same,glycan array binding signal (z-score),[18],7.02
same,glycan array binding signal (z-score),[19],0.294
same,glycan array binding signal (z-score),Gal3S(b1-4)Glc,3.17
same,glycan array binding signal (z-score),GalNAc3S(b1-4)GlcNAc,0.897
same,glycan array binding signal (z-score),[20],2.41
same,glycan array binding signal (z-score),GalNAc4S6S(b1-4)GlcNAc,-1.28
